# Screens: PubChem, Columbia University Molecular Screening Center
# E-sel TNF inh: E-selectin induction blockers in HUVEC – imaging, immunofluorescence, high content, primary screen; AID 1246, 2008; HUVEC TNFa-induced E-selectin immunofluorescence; inhibition, % at 2 µM; hit rate 0.71% among 120,000;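 active means inhibition above the batch mean plus 3 SD, and confirmed as a hit on visual image review, cut at about 43% in these data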;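 further: 0% = TNF-stimulated DMSO wells and 100% = unstimulated control wells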
# HUVEC tox IL1B: cytotoxicity in IL-1B stimulated HUVEC, primary screen, cytotoxicity control for IL-1B NFkB translocation project, imaging, Hoechst nuclear count, IL-1B stimulus | HUVEC cell count loss | cell count reduction, % at 2 µM | hit rate 0.41% among 94,000 | AID 845, 2007;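 active means cell count reduction more than 3 SD above the screen-wide mean, cut at about 70% in these data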;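 further: normalized per plate to untreated control cells as the no-loss baseline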
# NFkB transloc inh: inhibitors of IL-1B driven NFkB p65 nuclear import, primary screen, imaging, HUVEC, IL-1B stimulus, high-content imaging; HUVEC IL-1B NFkB p65 nuclear translocation imaging; inhibition, % at 2 µM; hit rate 0.43% among 94,000; AID 796, 2007;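 active means inhibition above about 30% together with a positive call from visual inspection of the well image, limit read from the data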;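 further: nuclear over cytoplasmic p65 intensity ratio measured by imaging; 0% = IL-1B stimulated DMSO wells and 100% = unstimulated DMSO wells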
# TNFa cytotox: cytotoxicity in TNFa-stimulated HUVEC, primary screen, cytotoxicity control for VCAM1 expression modulator project, imaging, Hoechst nuclei count; HUVEC TNFalpha-stimulated, Hoechst cell count; cell count reduction, % at 2 µM; hit rate 0.17% among 93,000;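 active means cell count reduction exceeding the screen mean by over 5 SD, scaled to untreated wells per plate, cut at about 78% in these data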;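 further: cells counted after 24 h of TNF alpha exposure following the 1 h pretreatment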
# VCAM1 TNFa inh: inhibitors of TNFa-induced VCAM1 expression, primary screen, imaging, HUVEC, TNFa stimulus, immunofluorescence. HUVEC TNFa-induced VCAM-1 immunofluorescence, high-content imaging. hit rate 0.48% among 95,000. inhibition, % at 2 µM;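 active means inhibition above the batch mean plus 3 SD, with images confirmed as a hit by eye, cut at about 37% in these data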;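 further: 0% = TNF-stimulated DMSO wells and 100% = unstimulated control wells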
# IL1B NFkB pot: enhancers of NFkB p65 translocation in HUVEC – imaging, IL-1B stimulus, high-content imaging, primary screen. HUVEC IL-1B NFkB p65 nuclear translocation imaging. activation, % at 2 µM. hit rate 0.3% among 94,000;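 active means activation above 40%, about the mean plus 3 SD, also judged a hit on visual image review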;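 further: percent activation is computed from the nuclear over cytoplasmic p65 intensity ratio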
# Active calls of the source: *; x = no result given. Sampled rows, rich in hits. Any-hit rate of the full collection: about 1.6%.
SMILES,E-sel TNF inh,HUVEC tox IL1B,NFkB transloc inh,TNFa cytotox,VCAM1 TNFa inh,IL1B NFkB pot
Cc1ccc(NC(=O)N2CCC(C(=O)NCCC3=CCCCC3)CC2)cc1,40*,21,9,14,4,-9
COC(=O)c1sccc1NC(=S)N1CCN(c2ccccc2F)CC1,2,x,x,x,x,x
COc1ccc(-c2ncccc2OC(=O)C23CC4CC(CC(C4)C2)C3)cc1,17,x,x,x,x,x
Cc1c(NC(=O)c2c(N)n(-c3ccccc3)c3nc4ccccc4nc23)c(=O)n(-c2ccccc2)n1C,77*,x,x,x,x,x
CN(C)c1ccc(/C=N/NC(=O)c2ccc(Cl)cc2)cc1,24,-30,50*,-8,-1,-50
Cc1c(Cc2ccccc2)sc(NC(=O)Cc2ccccc2)c1C(N)=O,x,-2,2,x,x,-2
Cc1cc(C(N)=O)c2cc(Br)ccc2n1,8,-40,-18,-6,-17,18
CN(c1ccc(C(=O)Nc2ccccc2C(=O)N2CCCC2)cc1)S(C)(=O)=O,-7,82*,0,x,-22,0
COc1ccc(-c2ccc(C(=S)N3CCN(C(C)=O)CC3)o2)cc1,64*,-16,4,10,-10,-4
COC(=O)CSc1nc(N)c(C#N)c(C(C)C)c1C#N,-1,-16,-11,-16,-13,11
NC(=S)N/N=C\c1ccc(-c2cccc(Cl)c2Cl)o1,1,-2,-9,49,80*,9
CC1(C(=O)OCC(=O)c2c[nH]c3ccccc23)CC1(Cl)Cl (centres undefined),-1,-3,-7,-28,-4,7
Cc1ccc(Nc2nc3ccccc3s2)cc1,22,x,x,x,x,x
O=C(NCc1ccccc1)Oc1cccc(Cl)c1,-31,-62,-42,-5,14,42*
COCCCNCCCOc1ccc(C(C)(C)c2ccccc2)cc1,-29,x,x,x,x,x
C(=C1/CCCC2=C1Nc1ncnn1C2c1ccccc1)/c1ccccc1 (centres undefined),29,17,38*,2,-9,-38
COc1ccc(NC(=O)c2cc3c(Cl)nc4ccccc4c3s2)c(OC)c1,63*,x,x,x,x,x
O=C(N/N=C/C=C/c1ccccc1)c1n[nH]c2c1CCC2,10,47,34*,25,68*,-34
O=C(CNCc1cccs1)Nc1ccc(N2CCCCCC2)cc1,5,x,x,x,x,x
CCOC(=O)Cc1csc(NC(=O)CN2C(=O)c3ccccc3S2(=O)=O)n1,96*,x,x,x,x,x
Cc1ccc(C(=O)/C=C/Nc2cccc([N+](=O)[O-])c2)o1,3,x,x,x,x,x
COc1cccc(OC)c1C(=O)Nc1cccc(C(C)=O)c1,-14,-3,-3,6,-10,3
O=C(NC1CCCCC1)C(c1cccnc1)N(C(=O)CCl)c1cccc(Cl)c1 (centres undefined),8,x,x,x,x,x
COCCCNC(=O)Cn1nnc(-c2ccc(NC(=O)c3ccccc3F)cc2)n1,-40,-13,43*,-5,6,-43
CC(C)n1c(SCC(=O)Nc2nc3c(s2)CCCC3)nc2c1c(=O)n(C)c(=O)n2C,100*,-16,0,-14,1,0
SMILES,E-sel TNF inh,HUVEC tox IL1B,NFkB transloc inh,TNFa cytotox,VCAM1 TNFa inh,IL1B NFkB pot
O=C(Nc1nnc(C2CCCO2)s1)c1cccs1 (centres undefined),16,70*,37*,-1,17,-37
COC(=O)C1=C(C)N(CCc2ccccc2)C(=O)C1,-21,93*,88*,16,7,-88
CN(C)Cc1nc2c(c(=O)[nH]1)C1(CCCCC1)Cc1ccccc1-2,x,6,8,11,-11,-8
CC(NS(=O)(=O)c1ccccc1)C(=O)Nc1ccc(S(N)(=O)=O)cc1 (centres undefined),-2,-2,17,-15,-20,-17
CC1CCN(C(=O)/C(=C/c2ccccc2Cl)c2ccccc2)CC1,-32,11,3,-7,-13,-3
CCc1nnc(NC(=O)CSc2nnc(-c3cccnc3)n2CCc2ccccc2)s1,-3,-31,-43,-9,15,43*
CCN(CC)Cc1nc2c(c(=O)[nH]1)C1(CCCCC1)Cc1ccccc1-2,-2,90*,5,x,-19,-5
CCOc1ccc2ccccc2c1/C=N/NC(=O)CNC(=O)C(c1ccccc1)c1ccccc1,33,x,x,x,x,x
COc1cc(/C=N/NC(=O)CSCc2ccc([N+](=O)[O-])cc2)cc(OC)c1OC,10,89*,-10,-2,1,10
CCc1cccc(C)c1NC(=S)N(Cc1cccnc1)Cc1ccco1,12,x,x,x,x,x
COc1ccc2[nH]c(=O)c(NC(N)=S)nc2c1,x,89*,6,-21,6,-7
COc1cc(-c2nnc3n2N=C(c2ccccc2)CS3)cc(OC)c1OC,-50,-18,0,-2,54*,0
Cc1ccc(-c2nnc(-c3ccccc3)o2)cc1,11,10,72*,1,32,-72
CCN1CCN(Cc2cc(=O)oc3cc4c(cc23)CCC4)CC1,x,4,-16,-8,9,16
CCOC(=O)C1C(=O)C=C(c2ccc(C)cc2)CC1c1cccc([N+](=O)[O-])c1 (centres undefined),-69,x,x,x,x,x
C/C(=N\NC(=O)c1sccc1-n1cccc1)c1cccs1,8,x,x,x,x,x
COc1ccc(OC)c2c(C)cc(C)nc12,5,x,x,x,x,x
CCOc1cc(/C=N/Nc2nc(-c3cccc(S(=O)(=O)N4CCCC4)c3)cs2)ccc1O,0,x,x,x,x,x
COc1ccccc1-c1cc(C(=O)N/N=C\c2cnn(C)c2C)c2ccccc2n1,-6,x,x,x,x,x
CCc1ccc(N2C(=O)CC(N(CC3CCCO3)C(=O)/C=C/C(=O)O)C2=O)cc1 (centres undefined),8,x,x,x,x,x
O=C(C1CCC(=O)N1Cc1ccccc1Cl)N1CCN(c2ccc(F)cc2)CC1 (centres undefined),28,78*,-5,0,-1,5
CC1(C)Cc2c(sc(NC(=O)C(C)(C)C)c2C#N)C(C)(C)N1,-20,-30,-21,89*,-13,21
Cn1c(=O)c(=O)n(C)c2cc(S(=O)(=O)Nc3ccc4c(c3)OCCO4)ccc21,-14,-11,4,-2,-6,-4
Cc1ccc(S(=O)(=O)NNC(=O)c2sccc2-n2cccc2)cc1,62*,0,5,-6,9,-5
Cn1c(SCC(=O)N2CCOCC2)nnc1-c1cccc(NC(=O)c2ccccc2)c1,64*,25,-3,-2,-1,3
COc1cc(C2C(C(=O)c3ccco3)=C(O)C(=O)N2CCc2ccccc2)ccc1O (centres undefined),29,x,x,x,x,x
CC(=O)c1ccc(N2CCN(C(=O)C3CCCN(S(=O)(=O)c4c(C)[nH]c(=O)[nH]c4=O)C3)CC2)cc1 (centres undefined),11,x,x,x,x,x
CCc1ccc(NS(=O)(=O)c2cc(OC)ccc2OC)cc1,x,6,-4,81*,40,4
